# PubChem BioAssay (NCI)
# Compounds without any hit were thinned out: in the full panel of roughly 83,000, 20% have a hit.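 Values shown are percent growth following 48 h exposure of cells in 96-well plates to a single concentration of compound; below 10 was considered active.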 The source made the active and inactive calls.
# System: UACC-257 melanoma
# Test: NCI-60 one-dose screen, 48 h (100 = growth as untreated, 0 = no growth, -100 = all killed)
# Conditions: 10 µM unless noted
row,Structure (SMILES),growth
1,CC(=O)Nc1ccc2c(c1)c(NC(C)=O)nn2C(=O)Nc1ccc(Cc2ccccc2)cc1,87.2% (inactive)
2,Cc1ccc2c(c1)O/C(=C\c1cccc(OCC(=O)c3ccccc3)c1)C2=O,93.6% (inactive)
3,Nc1nc(SCc2ccccc2)c2ncn(C3CCCC3)c2n1,129% (inactive)
4,Cn1c2ccccc2c2c3c(c4c5ccccc5n(CCCCCC#N)c4c21)C(=O)N(O)C3=O,15.6% (inactive)
5,CCN(CC)Cc1cc(Nc2c3ccc(Cl)cc3nc3c(C)cccc23)ccc1O,-85.2% (active)
6,CS(=O)(=O)c1ccc(-c2cnc3ccc(-c4cccc(S(C)(=O)=O)c4)nn23)cc1,58.1% (inactive)
7,COc1ccc(CCN2CCCn3c2nc2ccccc2c3=O)cc1,81.3% (inactive)
8,CC#CC#Cc1cccc(=O)o1,72.6% (inactive)
9,c1ccc2c(Nc3cccc4ccccc34)cccc2c1,80.3% (inactive)
10,c1ccc(CSc2ncnc3nc[nH]c23)nc1,120% (inactive)
11,O=C(O)c1cccnc1Br,106% (inactive)
12,COc1ccc(-c2cc(-c3cccnc3)nc3sc4c(=O)n(-c5ccc(C)cc5)cnc4c23)cc1OC,104% (inactive)
13,CNC(=O)c1cc(Oc2ccc3nc(NC(=O)Nc4ccc(CN5CCOCC5)c(C(F)(F)F)c4)sc3c2)ccn1,18% (inactive)
14,CCN(CC)CCCC(C)NCCCNc1cccc2cccnc12 (stereo not drawn),104% (inactive)
15,CCCCN(CCCC)Cc1c(C)[nH]c2cc(OC)ccc2c1=O,94.5% (inactive)
16,O=C1C[C@H](Sc2nc(-c3ccc(F)cc3)cc(C(F)(F)F)n2)[C@H]2CO[C@@H]1O2,104% (inactive)
17,CCCCOc1ccc(NC(=O)n2nc(NC(C)=O)c3cc(NC(C)=O)ccc32)cc1,112% (inactive)
18,CSc1ncnc2c1ncn2C1CCCO1 (stereo not drawn),124% (inactive)
19,Oc1ccccc1N=Cc1c(O)ccc2ccccc12,93.2% (inactive)
20,Cn1c2ccccc2c2c3[nH]c(=O)[nH]c(=O)c3c3c4ccccc4n(C)c3c21,78.1% (inactive)

row,Structure (SMILES),growth
1,CCOC(=O)c1c2ncccc2n2c(=O)n(-c3ccc(Cl)cc3)nnc12,102% (inactive)
2,O=C(COc1cccc(/C=C2/Oc3ccccc3C2=O)c1)Nc1nccs1,89.4% (inactive)
3,NS(=O)(=O)c1ccc(Nc2nc3n[nH]c(Nc4ccccc4)c3c(=O)[nH]2)cc1,97% (inactive)
4,OCCNCCNc1c2ccccc2nc2ccccc12,102% (inactive)
5,COc1ccc(OCC(=O)Nc2ccc(-c3nc4ccccc4s3)cc2C)cc1,109% (inactive)
6,CCCCNP1(NCCCC)=NP(NCCCC)(NCCCC)=NP(NCCCC)(NCCCC)=NP(NCCCC)(NCCCC)=N1,-22.5% (active)
7,COCCCN=C(N)c1ccc(NC(=O)c2ccc(C(=O)Nc3ccc(C(N)=NCCCOC)cc3)cc2)cc1,121% (inactive)
8,Cn1c2ccccc2c2c3c(c4c5ccccc5[nH]c4c21)C(=O)N(N)C3=O,76.8% (inactive)
9,CCN(CC)Cc1cc(Nc2c3ccccc3nc3cc(Cl)ccc23)ccc1O,-94.8% (active)
10,COc1nc2c(cc1S(=O)(=O)c1ccccc1)CCc1c-2cnn1-c1ccc(Cl)cc1,106% (inactive)
11,CN(CC(=O)N(Cc1ccc(C2CCCCC2)cc1)c1ccc(C(=O)NO)cc1)S(=O)(=O)c1c(F)c(F)c(F)c(F)c1F,102% (inactive)
12,COc1cc(-c2nc3ccccc3s2)ccc1NC(=O)COc1ccc(Cl)cc1,85.3% (inactive)
13,CSc1[nH]c2ncnc(N)c2c1C#N,124% (inactive)
14,O=C1Nc2c(ccc(Cl)c2Cl)/C1=C/c1cc(Br)c(O)c(Br)c1,40% (inactive)
15,NS(=O)(=O)N(c1cc(C(F)(F)F)cc(C(F)(F)F)c1)C1CCN(Cc2ccc(F)cc2)CC1,62.1% (inactive)
16,COc1nc2c(cc1S(=O)(=O)c1ccccc1)CCc1c-2cnn1Cc1ccccc1,48.3% (inactive)
17,CN1CCN(Cc2ccc(NC(=O)c3[nH]ncc3Nc3ccnc4ccsc34)cc2)CC1,85.7% (inactive)
18,CC1(C)CC(C(=O)OCCCCCCCCCCC[P+](c2ccccc2)(c2ccccc2)c2ccccc2)C(C)(C)N1O (stereo not drawn),-77.1% (active)
19,C=CC[N+]1(CC)CCN=C1CCCCCCCCCCCCCCCCC (stereo not drawn),-91.3% (active)

# System: M14 melanoma
# Test: as above
# Conditions: 10 µM unless noted
row,Structure (SMILES),growth
1,CC(=O)Nc1ccc2c(c1)c(NC(C)=O)nn2C(=O)Nc1ccc(Cc2ccccc2)cc1,63% (inactive)
2,Cc1ccc2c(c1)O/C(=C\c1cccc(OCC(=O)c3ccccc3)c1)C2=O,98.9% (inactive)
3,Nc1nc(SCc2ccccc2)c2ncn(C3CCCC3)c2n1,129% (inactive)
4,Cn1c2ccccc2c2c3c(c4c5ccccc5n(CCCCCC#N)c4c21)C(=O)N(O)C3=O,1.43% (active)
5,CCN(CC)Cc1cc(Nc2c3ccc(Cl)cc3nc3c(C)cccc23)ccc1O,-88.5% (active)
6,CS(=O)(=O)c1ccc(-c2cnc3ccc(-c4cccc(S(C)(=O)=O)c4)nn23)cc1,42.8% (inactive)
7,COc1ccc(CCN2CCCn3c2nc2ccccc2c3=O)cc1,21.4% (inactive)
8,CC#CC#Cc1cccc(=O)o1,74.9% (inactive)
9,c1ccc2c(Nc3cccc4ccccc34)cccc2c1,30.3% (inactive)
10,c1ccc(CSc2ncnc3nc[nH]c23)nc1,101% (inactive)
11,O=C(O)c1cccnc1Br,99.7% (inactive)
12,COc1ccc(-c2cc(-c3cccnc3)nc3sc4c(=O)n(-c5ccc(C)cc5)cnc4c23)cc1OC,99% (inactive)
13,CNC(=O)c1cc(Oc2ccc3nc(NC(=O)Nc4ccc(CN5CCOCC5)c(C(F)(F)F)c4)sc3c2)ccn1,23.2% (inactive)
14,CCN(CC)CCCC(C)NCCCNc1cccc2cccnc12 (stereo not drawn),104% (inactive)
15,CCCCN(CCCC)Cc1c(C)[nH]c2cc(OC)ccc2c1=O,102% (inactive)
16,O=C1C[C@H](Sc2nc(-c3ccc(F)cc3)cc(C(F)(F)F)n2)[C@H]2CO[C@@H]1O2,97.8% (inactive)
17,CCCCOc1ccc(NC(=O)n2nc(NC(C)=O)c3cc(NC(C)=O)ccc32)cc1,95.2% (inactive)
18,CSc1ncnc2c1ncn2C1CCCO1 (stereo not drawn),109% (inactive)
19,Oc1ccccc1N=Cc1c(O)ccc2ccccc12,62.7% (inactive)
20,Cn1c2ccccc2c2c3[nH]c(=O)[nH]c(=O)c3c3c4ccccc4n(C)c3c21,31.8% (inactive)

row,Structure (SMILES),growth
1,CCOC(=O)c1c2ncccc2n2c(=O)n(-c3ccc(Cl)cc3)nnc12,81.1% (inactive)
2,O=C(COc1cccc(/C=C2/Oc3ccccc3C2=O)c1)Nc1nccs1,99.7% (inactive)
3,NS(=O)(=O)c1ccc(Nc2nc3n[nH]c(Nc4ccccc4)c3c(=O)[nH]2)cc1,94.2% (inactive)
4,OCCNCCNc1c2ccccc2nc2ccccc12,90.9% (inactive)
5,COc1ccc(OCC(=O)Nc2ccc(-c3nc4ccccc4s3)cc2C)cc1,89.9% (inactive)
6,CCCCNP1(NCCCC)=NP(NCCCC)(NCCCC)=NP(NCCCC)(NCCCC)=NP(NCCCC)(NCCCC)=N1,11.8% (inactive)
7,COCCCN=C(N)c1ccc(NC(=O)c2ccc(C(=O)Nc3ccc(C(N)=NCCCOC)cc3)cc2)cc1,80.3% (inactive)
8,Cn1c2ccccc2c2c3c(c4c5ccccc5[nH]c4c21)C(=O)N(N)C3=O,37.2% (inactive)
9,CCN(CC)Cc1cc(Nc2c3ccccc3nc3cc(Cl)ccc23)ccc1O,-99.6% (active)
10,COc1nc2c(cc1S(=O)(=O)c1ccccc1)CCc1c-2cnn1-c1ccc(Cl)cc1,97.5% (inactive)
11,CN(CC(=O)N(Cc1ccc(C2CCCCC2)cc1)c1ccc(C(=O)NO)cc1)S(=O)(=O)c1c(F)c(F)c(F)c(F)c1F,67.9% (inactive)
12,COc1cc(-c2nc3ccccc3s2)ccc1NC(=O)COc1ccc(Cl)cc1,60% (inactive)
13,CSc1[nH]c2ncnc(N)c2c1C#N,95.1% (inactive)
14,O=C1Nc2c(ccc(Cl)c2Cl)/C1=C/c1cc(Br)c(O)c(Br)c1,33.2% (inactive)
15,NS(=O)(=O)N(c1cc(C(F)(F)F)cc(C(F)(F)F)c1)C1CCN(Cc2ccc(F)cc2)CC1,46.6% (inactive)
16,COc1nc2c(cc1S(=O)(=O)c1ccccc1)CCc1c-2cnn1Cc1ccccc1,75.9% (inactive)
17,CN1CCN(Cc2ccc(NC(=O)c3[nH]ncc3Nc3ccnc4ccsc34)cc2)CC1,48.9% (inactive)
18,CC1(C)CC(C(=O)OCCCCCCCCCCC[P+](c2ccccc2)(c2ccccc2)c2ccccc2)C(C)(C)N1O (stereo not drawn),-13.2% (active)
19,C=CC[N+]1(CC)CCN=C1CCCCCCCCCCCCCCCCC (stereo not drawn),-99.8% (active)
